# Source: ChEMBL document CHEMBL1961873, “Compounds: GSK PKIS; Assays: Nanosyn kinase panel” (2012)
# Columns and labels:
# [1] = target: T1, Aurora kinase A (Homo sapiens) (UniProt O14965); settings: at 1 µM;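 note: values are mean percent inhibition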
# T1 sequence (whole entry): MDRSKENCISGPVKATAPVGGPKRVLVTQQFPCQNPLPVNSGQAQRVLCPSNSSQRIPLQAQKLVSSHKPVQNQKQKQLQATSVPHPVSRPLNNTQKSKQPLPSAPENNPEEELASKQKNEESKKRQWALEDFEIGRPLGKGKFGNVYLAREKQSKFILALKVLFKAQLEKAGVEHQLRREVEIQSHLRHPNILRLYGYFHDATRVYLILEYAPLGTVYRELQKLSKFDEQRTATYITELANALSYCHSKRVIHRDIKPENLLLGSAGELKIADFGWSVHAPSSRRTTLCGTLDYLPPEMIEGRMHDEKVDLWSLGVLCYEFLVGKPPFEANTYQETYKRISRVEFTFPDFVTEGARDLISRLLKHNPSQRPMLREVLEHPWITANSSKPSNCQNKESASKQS
# [2] = target: Aurora kinase B (Homo sapiens) (UniProt Q96GD4); settings: at 0.1 µM
# [3] = target: Aurora kinase B (Homo sapiens) (UniProt Q96GD4); settings: at 1 µM
# [4] = target: T2, Aurora kinase C (Homo sapiens) (UniProt Q9UQB9); settings: at 0.1 µM
# T2 sequence (whole entry): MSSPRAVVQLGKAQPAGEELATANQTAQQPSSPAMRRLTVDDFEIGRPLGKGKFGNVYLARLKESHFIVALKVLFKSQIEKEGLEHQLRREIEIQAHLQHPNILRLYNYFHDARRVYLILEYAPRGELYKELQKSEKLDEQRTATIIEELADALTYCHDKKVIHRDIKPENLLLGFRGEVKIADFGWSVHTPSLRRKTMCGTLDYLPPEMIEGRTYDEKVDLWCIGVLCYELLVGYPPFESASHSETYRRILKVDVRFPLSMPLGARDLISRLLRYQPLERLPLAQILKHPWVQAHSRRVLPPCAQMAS
# [5] = target: T2, Aurora kinase C (Homo sapiens); settings: at 1 µM
# [6] = target: Serine/threonine-protein kinase 10 (Homo sapiens) (UniProt O94804); settings: at 0.1 µM
# [7] = target: Serine/threonine-protein kinase 10 (Homo sapiens) (UniProt O94804); settings: at 1 µM
# [8] = target: T3, Mitogen-activated protein kinase kinase kinase kinase 2 (Homo sapiens) (UniProt Q12851); settings: at 0.1 µM
# T3 sequence (whole entry): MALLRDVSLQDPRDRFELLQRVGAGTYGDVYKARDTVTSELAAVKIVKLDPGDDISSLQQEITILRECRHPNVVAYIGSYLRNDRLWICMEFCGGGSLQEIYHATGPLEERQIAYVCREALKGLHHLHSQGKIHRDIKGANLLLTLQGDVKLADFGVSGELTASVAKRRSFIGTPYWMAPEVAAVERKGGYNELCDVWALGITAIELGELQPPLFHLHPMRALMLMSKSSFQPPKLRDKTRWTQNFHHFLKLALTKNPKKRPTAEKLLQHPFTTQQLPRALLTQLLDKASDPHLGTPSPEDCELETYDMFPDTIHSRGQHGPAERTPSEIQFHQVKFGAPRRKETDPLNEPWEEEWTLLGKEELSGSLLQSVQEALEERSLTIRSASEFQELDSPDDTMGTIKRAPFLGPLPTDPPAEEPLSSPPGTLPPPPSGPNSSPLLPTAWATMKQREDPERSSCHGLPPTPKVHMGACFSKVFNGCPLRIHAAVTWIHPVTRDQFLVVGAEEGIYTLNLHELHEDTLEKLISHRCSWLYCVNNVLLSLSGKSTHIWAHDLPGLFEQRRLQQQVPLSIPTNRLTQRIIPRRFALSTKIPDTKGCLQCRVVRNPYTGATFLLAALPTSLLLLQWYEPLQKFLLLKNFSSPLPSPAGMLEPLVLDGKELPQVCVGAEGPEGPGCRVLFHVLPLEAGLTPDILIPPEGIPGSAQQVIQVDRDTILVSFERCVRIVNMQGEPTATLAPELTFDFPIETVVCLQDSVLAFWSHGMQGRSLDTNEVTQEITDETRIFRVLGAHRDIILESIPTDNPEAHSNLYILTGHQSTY
# [9] = target: T3, Mitogen-activated protein kinase kinase kinase kinase 2 (Homo sapiens); settings: at 1 µM
# [10] = target: Mitogen-activated protein kinase kinase kinase kinase 4 (Homo sapiens) (UniProt O95819); settings: at 0.1 µM
# [11] = target: Mitogen-activated protein kinase kinase kinase kinase 4 (Homo sapiens) (UniProt O95819); settings: at 1 µM
# [12] = target: Dual specificity mitogen-activated protein kinase kinase 1 (Homo sapiens) (UniProt Q02750); settings: at 0.1 µM
# [13] = target: Dual specificity mitogen-activated protein kinase kinase 1 (Homo sapiens) (UniProt Q02750); settings: at 1 µM
# [14] = target: Misshapen-like kinase 1 (Homo sapiens) (UniProt Q8N4C8); settings: at 0.1 µM
# [15] = target: Misshapen-like kinase 1 (Homo sapiens) (UniProt Q8N4C8); settings: at 1 µM
# [16] = target: T4, Serine/threonine-protein kinase 4 (Homo sapiens) (UniProt Q13043); settings: at 0.1 µM
# T4 sequence (whole entry): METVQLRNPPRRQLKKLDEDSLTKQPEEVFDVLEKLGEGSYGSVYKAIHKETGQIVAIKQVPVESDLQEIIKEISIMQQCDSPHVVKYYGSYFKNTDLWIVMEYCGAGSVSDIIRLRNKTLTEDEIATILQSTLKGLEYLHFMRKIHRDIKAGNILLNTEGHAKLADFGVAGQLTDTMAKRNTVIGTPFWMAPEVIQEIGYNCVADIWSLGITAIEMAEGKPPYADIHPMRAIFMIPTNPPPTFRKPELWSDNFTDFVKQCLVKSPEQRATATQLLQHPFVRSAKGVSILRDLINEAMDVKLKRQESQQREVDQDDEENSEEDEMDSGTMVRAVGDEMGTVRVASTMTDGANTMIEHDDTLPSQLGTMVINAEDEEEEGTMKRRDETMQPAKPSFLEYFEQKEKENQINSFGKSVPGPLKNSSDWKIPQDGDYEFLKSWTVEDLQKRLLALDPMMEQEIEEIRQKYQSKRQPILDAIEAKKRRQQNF
# [17] = target: T4, Serine/threonine-protein kinase 4 (Homo sapiens); settings: at 1 µM
# [18] = target: T5, Serine/threonine-protein kinase 3 (Homo sapiens) (UniProt Q13188); settings: at 0.1 µM
# T5 sequence (whole entry): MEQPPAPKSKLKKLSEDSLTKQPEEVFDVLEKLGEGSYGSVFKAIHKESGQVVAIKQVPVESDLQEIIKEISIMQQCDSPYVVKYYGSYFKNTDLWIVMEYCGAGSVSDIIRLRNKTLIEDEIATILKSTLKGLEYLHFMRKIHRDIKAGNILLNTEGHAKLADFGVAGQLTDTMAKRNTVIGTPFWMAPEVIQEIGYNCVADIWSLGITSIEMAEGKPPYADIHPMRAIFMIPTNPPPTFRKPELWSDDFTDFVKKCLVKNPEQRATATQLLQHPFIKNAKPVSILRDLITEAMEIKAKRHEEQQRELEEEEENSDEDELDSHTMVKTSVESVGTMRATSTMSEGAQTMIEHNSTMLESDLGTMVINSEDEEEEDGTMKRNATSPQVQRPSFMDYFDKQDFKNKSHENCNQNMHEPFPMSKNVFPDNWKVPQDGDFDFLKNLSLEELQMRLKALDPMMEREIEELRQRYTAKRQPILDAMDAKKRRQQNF
# [19] = target: T5, Serine/threonine-protein kinase 3 (Homo sapiens); settings: at 1 µM
# [20] = target: Serine/threonine-protein kinase 26 (Homo sapiens) (UniProt Q9P289); settings: at 0.1 µM
# Serine/threonine-protein kinase 26 (Homo sapiens), sequence (Q9P289 2-416 limits assumed): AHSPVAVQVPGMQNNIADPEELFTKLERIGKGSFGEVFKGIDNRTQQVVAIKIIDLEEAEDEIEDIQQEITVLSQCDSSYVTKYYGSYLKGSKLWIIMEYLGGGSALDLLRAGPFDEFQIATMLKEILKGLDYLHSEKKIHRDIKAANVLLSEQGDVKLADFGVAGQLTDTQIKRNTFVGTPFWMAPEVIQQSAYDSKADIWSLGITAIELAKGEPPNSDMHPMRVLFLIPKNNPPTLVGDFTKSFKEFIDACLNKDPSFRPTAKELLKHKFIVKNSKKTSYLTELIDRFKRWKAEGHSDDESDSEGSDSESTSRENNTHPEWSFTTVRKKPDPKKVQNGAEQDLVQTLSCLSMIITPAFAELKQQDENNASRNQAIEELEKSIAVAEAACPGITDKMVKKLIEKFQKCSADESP
# Aurora kinase B (Homo sapiens), sequence (Q96GD4 whole entry): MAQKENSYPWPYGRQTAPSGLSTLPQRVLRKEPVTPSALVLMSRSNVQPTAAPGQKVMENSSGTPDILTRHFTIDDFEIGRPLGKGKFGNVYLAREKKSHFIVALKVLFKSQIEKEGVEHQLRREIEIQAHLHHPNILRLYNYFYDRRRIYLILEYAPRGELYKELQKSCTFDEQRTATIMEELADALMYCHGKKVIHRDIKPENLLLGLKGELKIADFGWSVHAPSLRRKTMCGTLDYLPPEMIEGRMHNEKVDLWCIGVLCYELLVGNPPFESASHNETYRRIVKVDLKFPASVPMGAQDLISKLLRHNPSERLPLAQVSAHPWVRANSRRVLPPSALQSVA
# Mitogen-activated protein kinase kinase kinase kinase 4 (Homo sapiens), sequence (O95819 2-1239 limits assumed): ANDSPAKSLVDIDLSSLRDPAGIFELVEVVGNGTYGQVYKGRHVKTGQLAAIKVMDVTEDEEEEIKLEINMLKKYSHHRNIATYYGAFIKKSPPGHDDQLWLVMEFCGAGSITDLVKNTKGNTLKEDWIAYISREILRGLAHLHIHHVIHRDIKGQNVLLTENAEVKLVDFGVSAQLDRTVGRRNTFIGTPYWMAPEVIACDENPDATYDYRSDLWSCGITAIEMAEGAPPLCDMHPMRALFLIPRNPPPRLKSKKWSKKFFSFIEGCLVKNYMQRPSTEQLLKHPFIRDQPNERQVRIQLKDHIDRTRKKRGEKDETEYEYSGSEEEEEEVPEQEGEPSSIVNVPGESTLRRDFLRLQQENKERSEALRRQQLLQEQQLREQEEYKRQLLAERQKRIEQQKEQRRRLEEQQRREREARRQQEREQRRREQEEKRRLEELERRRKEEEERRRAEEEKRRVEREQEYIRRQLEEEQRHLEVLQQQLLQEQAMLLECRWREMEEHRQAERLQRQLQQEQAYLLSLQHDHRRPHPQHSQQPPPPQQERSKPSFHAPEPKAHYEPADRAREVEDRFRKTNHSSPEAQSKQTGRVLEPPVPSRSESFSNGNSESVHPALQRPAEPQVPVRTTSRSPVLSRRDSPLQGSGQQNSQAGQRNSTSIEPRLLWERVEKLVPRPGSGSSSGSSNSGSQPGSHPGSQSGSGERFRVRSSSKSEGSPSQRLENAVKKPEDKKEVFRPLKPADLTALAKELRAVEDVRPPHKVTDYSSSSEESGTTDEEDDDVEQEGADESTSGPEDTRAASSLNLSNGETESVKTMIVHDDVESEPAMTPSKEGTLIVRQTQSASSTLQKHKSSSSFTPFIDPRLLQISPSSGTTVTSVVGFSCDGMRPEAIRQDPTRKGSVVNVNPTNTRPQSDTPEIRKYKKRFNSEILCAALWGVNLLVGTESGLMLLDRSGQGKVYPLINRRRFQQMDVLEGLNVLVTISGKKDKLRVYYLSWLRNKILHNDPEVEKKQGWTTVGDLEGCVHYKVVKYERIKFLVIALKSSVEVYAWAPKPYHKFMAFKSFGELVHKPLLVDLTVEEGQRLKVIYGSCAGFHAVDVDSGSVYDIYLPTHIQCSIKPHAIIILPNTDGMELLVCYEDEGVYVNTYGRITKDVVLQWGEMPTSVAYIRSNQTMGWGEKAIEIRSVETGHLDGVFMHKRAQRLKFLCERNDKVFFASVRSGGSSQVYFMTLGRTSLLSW
# Misshapen-like kinase 1 (Homo sapiens), sequence (Q8N4C8 whole entry, looked up): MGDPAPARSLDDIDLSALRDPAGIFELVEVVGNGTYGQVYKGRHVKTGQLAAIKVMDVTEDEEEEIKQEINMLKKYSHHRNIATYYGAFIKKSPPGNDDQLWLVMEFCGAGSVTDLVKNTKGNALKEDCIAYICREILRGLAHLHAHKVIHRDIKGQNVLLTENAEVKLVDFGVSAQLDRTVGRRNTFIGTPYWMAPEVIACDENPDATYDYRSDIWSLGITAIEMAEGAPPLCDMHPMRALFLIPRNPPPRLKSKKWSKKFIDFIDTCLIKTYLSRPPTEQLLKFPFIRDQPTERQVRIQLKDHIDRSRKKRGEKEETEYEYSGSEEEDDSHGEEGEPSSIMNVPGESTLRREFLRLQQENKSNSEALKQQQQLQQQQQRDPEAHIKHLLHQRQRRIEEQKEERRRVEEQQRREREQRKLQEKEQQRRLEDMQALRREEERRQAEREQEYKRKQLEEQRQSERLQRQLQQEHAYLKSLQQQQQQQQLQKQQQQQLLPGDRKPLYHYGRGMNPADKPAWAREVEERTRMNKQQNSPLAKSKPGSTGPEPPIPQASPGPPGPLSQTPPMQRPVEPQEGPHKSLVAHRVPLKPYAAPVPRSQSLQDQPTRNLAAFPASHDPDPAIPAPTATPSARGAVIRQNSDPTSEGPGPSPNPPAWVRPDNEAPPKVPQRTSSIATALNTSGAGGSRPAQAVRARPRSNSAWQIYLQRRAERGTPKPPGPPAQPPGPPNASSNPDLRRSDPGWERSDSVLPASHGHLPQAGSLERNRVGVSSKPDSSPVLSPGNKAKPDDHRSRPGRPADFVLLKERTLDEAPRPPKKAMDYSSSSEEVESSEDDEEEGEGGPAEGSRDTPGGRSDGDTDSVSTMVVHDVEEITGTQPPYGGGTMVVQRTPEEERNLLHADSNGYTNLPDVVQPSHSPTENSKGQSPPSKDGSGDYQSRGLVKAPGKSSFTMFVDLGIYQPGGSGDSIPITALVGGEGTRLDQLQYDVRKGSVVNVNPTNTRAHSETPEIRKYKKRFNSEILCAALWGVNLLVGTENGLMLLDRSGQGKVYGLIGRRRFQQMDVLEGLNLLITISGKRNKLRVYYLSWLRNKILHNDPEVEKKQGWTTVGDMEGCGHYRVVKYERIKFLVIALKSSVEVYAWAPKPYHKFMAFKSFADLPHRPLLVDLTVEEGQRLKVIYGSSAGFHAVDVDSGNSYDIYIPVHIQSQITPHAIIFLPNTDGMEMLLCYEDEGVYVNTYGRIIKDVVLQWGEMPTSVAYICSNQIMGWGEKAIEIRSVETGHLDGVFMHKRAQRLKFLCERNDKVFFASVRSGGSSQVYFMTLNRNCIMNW
# Dual specificity mitogen-activated protein kinase kinase 1 (Homo sapiens), sequence (Q02750 whole entry): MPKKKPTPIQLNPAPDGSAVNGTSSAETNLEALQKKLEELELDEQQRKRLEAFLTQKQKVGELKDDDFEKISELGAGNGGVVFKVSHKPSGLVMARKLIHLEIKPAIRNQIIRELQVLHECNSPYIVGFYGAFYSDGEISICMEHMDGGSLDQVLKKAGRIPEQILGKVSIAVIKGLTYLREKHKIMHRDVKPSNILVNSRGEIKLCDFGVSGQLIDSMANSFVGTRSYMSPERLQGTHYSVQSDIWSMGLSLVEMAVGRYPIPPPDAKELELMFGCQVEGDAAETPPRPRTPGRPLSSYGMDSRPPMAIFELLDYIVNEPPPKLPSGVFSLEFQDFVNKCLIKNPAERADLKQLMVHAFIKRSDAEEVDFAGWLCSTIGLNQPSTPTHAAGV
# Serine/threonine-protein kinase 10 (Homo sapiens), sequence (O94804 whole entry, looked up): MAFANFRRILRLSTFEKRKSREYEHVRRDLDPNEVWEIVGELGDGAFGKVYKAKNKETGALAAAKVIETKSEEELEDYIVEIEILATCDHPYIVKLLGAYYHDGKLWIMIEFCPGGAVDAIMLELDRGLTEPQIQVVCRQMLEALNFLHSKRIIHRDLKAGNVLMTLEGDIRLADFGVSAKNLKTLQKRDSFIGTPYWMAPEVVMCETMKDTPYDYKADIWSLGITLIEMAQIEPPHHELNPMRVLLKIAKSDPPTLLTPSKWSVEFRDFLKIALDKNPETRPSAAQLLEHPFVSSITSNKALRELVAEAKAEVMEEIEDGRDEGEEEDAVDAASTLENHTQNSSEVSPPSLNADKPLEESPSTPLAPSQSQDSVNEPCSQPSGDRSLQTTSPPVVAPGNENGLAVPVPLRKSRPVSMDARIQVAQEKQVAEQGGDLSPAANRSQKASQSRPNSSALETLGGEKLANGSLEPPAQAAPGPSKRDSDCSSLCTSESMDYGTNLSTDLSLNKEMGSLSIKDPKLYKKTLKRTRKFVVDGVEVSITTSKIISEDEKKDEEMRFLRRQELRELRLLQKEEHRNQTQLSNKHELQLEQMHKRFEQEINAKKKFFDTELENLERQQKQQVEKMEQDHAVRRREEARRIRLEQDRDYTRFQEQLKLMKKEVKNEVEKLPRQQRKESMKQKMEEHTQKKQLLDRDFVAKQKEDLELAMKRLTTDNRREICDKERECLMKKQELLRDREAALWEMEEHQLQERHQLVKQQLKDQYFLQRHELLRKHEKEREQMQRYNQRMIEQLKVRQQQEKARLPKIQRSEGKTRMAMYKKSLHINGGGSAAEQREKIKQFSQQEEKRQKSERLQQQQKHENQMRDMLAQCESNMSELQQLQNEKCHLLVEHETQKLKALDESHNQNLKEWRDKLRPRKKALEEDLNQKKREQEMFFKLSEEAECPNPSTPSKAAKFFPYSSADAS
Compound,inhibition [1],inhibition [2],inhibition [3],inhibition [4],inhibition [5],inhibition [6],inhibition [7],inhibition [8],inhibition [9],inhibition [10],inhibition [11],inhibition [12],inhibition [13],inhibition [14],inhibition [15],inhibition [16],inhibition [17],inhibition [18],inhibition [19],inhibition [20]
Fc1ccc(-c2ncn(C3CCNCC3)c2-c2ccnc(Oc3ccccc3)n2)cc1,-2.89%,-0.82%,1.75%,-4.42%,-1.24%,6.38%,8.33%,1.61%,4.65%,1.76%,6.15%,1.34%,3.93%,2.7%,6.65%,0.94%,1.85%,1.01%,2.48%,-0.85%
Nc1nonc1-c1nc2cnccc2n1C1CCCCC1,5.79%,0.62%,7.52%,-0.66%,5.22%,0.39%,18.4%,3.87%,20.4%,6.25%,46.2%,0.13%,7.67%,2.02%,31.4%,0.54%,18.5%,-0.2%,13.8%,0.77%
COc1cccc(COc2cc(-n3cnc4ccccc43)sc2C(N)=O)c1,2.21%,-1.57%,1.15%,1.58%,3.73%,4.63%,39.4%,1.4%,7.04%,1.37%,18.5%,0.36%,0.58%,3.1%,16.3%,-1.11%,2.62%,0.35%,1.4%,1.25%
NC(=O)c1sc(-n2cnc3cc(C(F)(F)F)ccc32)cc1OCc1ccccc1Br,2.05%,-0.8%,2.44%,1.36%,4.02%,7.36%,34.7%,1.32%,5.29%,3.11%,12.4%,2.56%,1.52%,4.93%,11.4%,1.82%,2.83%,1.31%,2.28%,1.54%
NS(=O)(=O)c1ccc(N/C=C2\C(=O)Nc3ccc4ncsc4c32)cc1,80.2%,19.6%,55.2%,22.5%,79.2%,5.85%,16.2%,12.8%,52.1%,55.1%,76.9%,8.75%,42.9%,45.2%,76.9%,70.2%,75.2%,65.1%,73.7%,42.6%
CCn1c(-c2nonc2N)nc2c(C#CC(C)(C)O)ncc(OC[C@@H]3CCCN3)c21,1.08%,-1.36%,0.87%,1.23%,1.45%,-0.11%,5.64%,2.41%,3.31%,0.39%,2.54%,1.6%,0.19%,0.63%,0.93%,0.46%,2.14%,0.87%,2.41%,0.78%
COc1cc2c(cc1Nc1nc(Nc3ccsc3C(N)=O)c3cc[nH]c3n1)N(C(=O)CN(C)C)CCC2,,0.75%,2.92%,1.46%,2.53%,11.4%,17.4%,1.63%,11.8%,9.31%,14.9%,-3.96%,-5.54%,13.3%,17%,1.72%,8.27%,,,1.14%
CCn1c(-c2nonc2N)nc2c(C#CC(C)(C)O)ncc(OCC3CCNCC3)c21,3.09%,-0.07%,0.45%,-3.33%,,3.91%,13.6%,1.42%,1.95%,4.98%,17.6%,5.08%,4.1%,5.98%,13.3%,8.62%,16.3%,8.69%,14.7%,0.23%
CCn1c(-c2nonc2N)nc2c(C#CC(C)(C)O)nc(O[C@@H](CN)c3ccccc3)cc21,5.65%,0.38%,6.56%,-0.63%,1.38%,1.16%,19.8%,4.66%,24.8%,2.87%,20.4%,-0.01%,6.28%,2.21%,11%,3.02%,15.9%,1.12%,,1.22%
COc1cccc(-n2ncc3c(N/N=C/c4ccncc4)ncnc32)c1,73.8%,7.94%,43.1%,7.33%,61.4%,5.83%,33.5%,2.12%,7.06%,20.1%,67.7%,7.89%,7.23%,16.2%,55.4%,9.07%,12.8%,5.41%,10.7%,0.95%
CCn1c(-c2nonc2N)nc2c(C#CCN)ncc(OCCCN)c21,5.16%,4.99%,6.36%,3.54%,-8.09%,4.42%,11.3%,3.61%,4.55%,1.78%,6.77%,-2.28%,-2.9%,-0.45%,11.5%,2%,5.35%,2.31%,6.61%,1.82%
Cc1cc(-c2ccco2)cc(C)c1/C=C/c1cncc(-c2nn[nH]n2)c1,20%,0%,3.63%,-0.32%,7.33%,2.24%,2.3%,1.39%,1.37%,1.07%,-0.27%,3.02%,3.14%,1.5%,0.04%,0.26%,0.16%,-0.6%,0.69%,1.06%
NS(=O)(=O)c1ccc(-c2ccc3c(NC(=O)C4CC4)n[nH]c3c2)cc1,15.3%,3.22%,0.63%,1.15%,14.4%,4.04%,5.59%,-0.26%,2.11%,3.77%,5.23%,1.7%,2%,3.12%,4.48%,3.07%,5.91%,4.35%,5.17%,0.02%
COc1cc(C=NNc2ncnc3c2cnn3Cc2ccccc2)ccc1O,25.6%,2.52%,34.4%,1.25%,10.6%,-4.65%,5.71%,0.89%,4.63%,-1.52%,7.51%,-3.29%,-4.65%,-2.43%,5.48%,-3.73%,-2.3%,-4.05%,-0.82%,1.58%
